Compound activity: PubChem, National Center for Advancing Translational Sciences (NCATS)
Rows were chosen to be rich in hits. Some 9.4% of all compounds tested hit in one or more screens of this group.
NPC1 prom act: activates the NPC1 promoter; Huh7 NPC1 promoter luciferase reporter, 24 h; Potency, µM (top dose mostly 9.22 µM), hits mostly activators; 320,000 compounds, 2.4% hits; AID 485313; further: nearly all actives have a fitted effect of over 60% in size
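Luciferase expression driven by the NPC1 promoter was measured in stably transfected Huh7 cells after a 24 h compound incubation, using a luciferase reagent and a luminescence read.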
ELG1 DNA repair: ELG1-dependent DNA repair inhibition; HEK293T ELG1-luciferase reporter, luminescence, 16 h; DNA damage induced by 5-fluorouridine; Potency, µM (highest dose often 46.1 µM), hits mostly inhibitors; 330,000 compounds, 2.3% hits; AID 504467; further: nearly all actives have a fitted effect of over 55% in size
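HEK293T cells expressing luciferase-tagged ELG1 (2,000/well) received 5-Fluorouridine plus compound or DMSO for 16 hr at 37 °C. Luciferase was read by ONE-Glo luminescence after 30 min at room temperature.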
Rab9 promoter act: activators of Rab9 promoter | Potency, µM (top dose mostly 9.22 µM), most hits filed as activators | AID 485297 | Huh7 Rab9 promoter-luciferase reporter, luminescence, 24 h | 320,000 compounds, 2.8% hits; further: nearly all actives have a fitted effect of over 60% in size
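Measured in stably transfected Huh7 cells bearing a Rab9 promoter–luciferase construct: 24 h compound treatment at 37 °C, followed by luminescence detection.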
SMN2 splice enh: increases expression of the SMN2 splice variant; HEK293 SMN2-luciferase splicing reporter, luminescence, 30-36 h; Potency, µM (top dose mostly 46.1 µM), actives largely listed as activators; 210,000 compounds, 2.8% hits; further: nearly all actives have a fitted effect of over 55% in size
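qHTS luciferase splicing reporter: luminescence rises when SMN2 exon 7 is included in transfected HEK293 cells. Compound exposure lasted 30-36 h at 37C, with 4.5 mM final sodium butyrate as control, followed by a ONE-Glo read.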
FLuc modulator: counter-screen for miR-21 project: firefly luciferase inhibitors or activators; P08659; AID 588342; 360,000 compounds, 6.9% hits; Potency, µM (highest dose often 57.5 µM), most hits filed as inhibitors; purified FLuc, Km substrates, luminescence inhibition; further: nearly all actives have a fitted effect of over 55% in size
Target sequence (P08659 whole entry, looked up): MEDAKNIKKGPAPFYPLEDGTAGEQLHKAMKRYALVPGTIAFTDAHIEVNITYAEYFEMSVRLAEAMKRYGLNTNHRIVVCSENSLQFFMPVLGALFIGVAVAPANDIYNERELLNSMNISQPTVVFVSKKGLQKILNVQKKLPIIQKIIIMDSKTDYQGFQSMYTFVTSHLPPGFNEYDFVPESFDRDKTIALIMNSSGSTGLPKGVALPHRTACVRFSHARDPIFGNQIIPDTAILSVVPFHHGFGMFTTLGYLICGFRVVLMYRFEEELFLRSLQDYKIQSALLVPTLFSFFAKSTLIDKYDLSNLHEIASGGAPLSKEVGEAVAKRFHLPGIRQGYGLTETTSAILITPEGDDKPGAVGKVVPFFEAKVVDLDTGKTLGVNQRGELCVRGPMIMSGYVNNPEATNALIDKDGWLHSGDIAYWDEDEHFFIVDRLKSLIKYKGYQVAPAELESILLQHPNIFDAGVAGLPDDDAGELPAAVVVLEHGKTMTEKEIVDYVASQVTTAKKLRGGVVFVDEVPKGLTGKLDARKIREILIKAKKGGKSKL
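Purified P. pyralis luciferase (10nM final) with 10uM D-luciferin and 10uM ATP (Km levels) in 50mM Tris acetate pH 7.5, 10mM Mg acetate, 0.01% Tween-20, 0.05% BSA; qHTS 6-point titration, ~60 µM downward; luminescence read.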
ELG1 genotoxic: induces genotoxicity in HEK293T cells with luciferase-tagged ELG1; HEK293T ELG1-luciferase reporter, luminescence, 16 h; Potency, µM (top dose mostly 46 µM), usual class: activators; 330,000 compounds, 1.3% hits; AID 504466; further: nearly all actives have a fitted effect of over 60% in size
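ELG1-luciferase HEK293T cells, 2,000/well; compound pinned in; 16 hr, 37 °C, 5% CO2; ONE-Glo, 30 min RT; luminescence on CCD imager.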
Numbers stand for hits; 0 = inactive; ? = inconclusive; - = no result shown; [ ] = dose if it differs, or a comment. The call rests on the fitted dose curve; in most records, active means well fitted curve in the direction sought with a large enough effect; inconclusive means small, poorly fitted or top-dose-only effect, or another doubt; inactive means no such curve, though single readings can be large; an effect the other way counts as inactive or inconclusive.

SMILES | NPC1 prom act | ELG1 DNA repair | Rab9 promoter act | SMN2 splice enh | FLuc modulator | ELG1 genotoxic
Cc1ccc(-c2cc(C(=O)Nc3c(C(=O)c4ccc(C)c(F)c4)oc4ccccc34)no2)cc1 | - | - | - | - | 0 | -
CCc1ccc(C(=O)c2cn(CC(=O)Nc3ccc4c(c3)OCCO4)c3ccc(C)cc3c2=O)cc1 | - | - | - | 0 | 0 | -
O=C1Nc2ccccc2N(O)N1c1cc(-c2ccccc2Cl)no1 | ? | ? | 0 | 0 | 6µM | 0
O=C(NC1CCCCCC1)C(=S)NCc1ccccc1 | 0 | ? | ? | 0 | 21µM | 0
O=C(O)C(O)C(O)C(O)C(O)C(=O)O (stereo unspecified) | - | - | - | 0 | - | -
Cc1nc(SCC(=O)OC(C)(C)C)c2c3c(sc2n1)CCCC3 | - | - | - | 0 | 0 | -
COc1ccc(-c2csc(NC(=O)CCN3C(=O)C4CC=CCC4C3=O)n2)cc1OC (stereo unspecified) | 0 | ? | 0 | - | 17µM | 0
COc1ccc(C(=O)Nc2nnc(SCC(=O)NC3CC3)s2)cc1 | 1.4µM | ? | 2.5µM | - | 1.2µM | ?
COc1ccc(N2CCn3c2nc2c3c(=O)n(CCc3ccccc3)c(=O)n2C)c(OC)c1 | 0 | ? | 0 | 0 | 0 | 0
CCCCCOC(=O)NCC(O)c1ccccc1 (stereo unspecified) | 2.5µM | ? | 4.5µM | ? | 13µM | ?
Cn1c(=O)c2c(nc(N3CCOCC3)n2Cc2ccc(Br)cc2)n(C)c1=O | - | - | - | 0 | 0 | -
Cc1ccccc1CNC(=O)CCC(=O)N1CCSc2ccccc21 | - | - | - | - | 0 | -
Nc1nc2ccccc2n1/N=C/c1ccc(-c2ccccc2)o1 | ? | ? | 3.98µM | 0 | ? | ?
N[C@@H](CCS(=O)O)C(=O)O | - | - | - | 0 | - | -
Cc1ccc(S(=O)(=O)c2nnn3c2nc(NCc2cccs2)c2sccc23)cc1C | - | - | - | - | 0 | -
O=C(COc1ccc(Br)cc1CO)Nc1ccccc1 | ? | ? | 0 | 0 | ? | 0
CCn1c(SCC(=O)Nc2cccc(C)c2)nc2nc3c(cc2c1=O)COC(C)(C)C3 | 0 | 18µM | 0 | - | 0 | 0
Cc1ccc(-n2c(=O)c3c(C)c(C(=O)N(C)C)sc3n(CC(=O)N(C)c3ccccc3)c2=O)cc1C | - | - | - | - | 0 | -
Oc1c(Cl)cc(Cl)cc1C=Nc1cc(C(F)(F)F)ccc1N1CCc2ccccc2C1 | ? | ? | ? | - | 1.9µM | ?
O=C(N=Nc1c(O)n(Cc2ccccc2)c2ccccc12)c1ccc(O)cc1 | ? | ? | ? | ? | 0.953µM | ?
O=C(COC(=O)/C=C/c1ccc([N+](=O)[O-])cc1)Nc1ccc2[nH]c(=O)[nH]c2c1 | 0 | 0 | 0 | - | 0 | 0
Cc1cc(=S)n(-c2ccccc2)n1C | 0 | ? | 0 | 0 | 0 | 16µM
CN(C)S(=O)(=O)c1ccc(C(=O)OCCc2ccccc2)cc1 | 0 | 0 | 0 | - | 15µM | 0
OCCCCNCc1ccc(OCc2ccc(Cl)cc2Cl)cc1 | 0 | 0 | 0 | 0 | 0 | 0
CCOc1ccc(-c2cc(CCCC(=O)Nc3cccc(OC)c3)no2)cc1 | 0 | ? | 0 | 0 | 6.7µM | 0
SMILES | NPC1 prom act | ELG1 DNA repair | Rab9 promoter act | SMN2 splice enh | FLuc modulator | ELG1 genotoxic
CCN(CC(=O)NCc1ccc(F)cc1)Cc1nc2ccccc2c(=O)[nH]1 | 0 | 0 | 0 | 0 | 0 | 0
CC(C)(C)C(=O)Nc1ccc(NC(=O)C(C)(C)C)cc1 | 0 | ? | 0 | - | 0 | 0
Cc1sc2nc(-c3ccc(Br)cc3)oc(=O)c2c1C | ? | 0 | 0 | - | 2.7µM | 0
CCOC(=O)c1cc(-c2ccc(C)cc2)nn1Cc1ccccc1 | - | - | - | ? | 7.57µM | -
Cc1ccc(NC(=O)NCc2ccc3[nH]c(C)cc3c2)cc1 | 0 | 0 | 0 | 22µM | ? | 0
C=CCNC(=S)NNC(=O)COc1ccc(Br)cc1 | 0 | ? | 0 | 0 | 0 | 0
O=C(CN1C(=O)NC2(CCCc3ccccc32)C1=O)Nc1cc(F)ccc1F (stereo unspecified) | 0 | 0 | 0 | - | 0 | 0
Cc1cc(C)c(S(=O)(=O)NCC(c2ccc(N(C)C)cc2)N2CCc3ccccc32)c(C)c1 (stereo unspecified) | - | - | - | - | 0 | -
Cc1ccc(-n2nc(C(=O)N(C)Cc3ccccc3)c3c4ccccc4n(C)c3c2=O)cc1 | - | - | - | 0 | 0 | -
CCN(CC)S(=O)(=O)c1ccc(Cl)c(NC(=O)COC(=O)c2ccc(O)cc2)c1 | 0 | ? | ? | 0 | ? | 0
N#Cc1ccccc1Cn1c(=O)n(CCCC(=O)NCc2ccccc2Cl)c(=O)c2ccccc21 | - | - | - | 0 | 0 | -
CN1CCN(c2ncc3c(n2)CCN(Cc2cc(Br)cs2)C3)CC1 | - | - | - | - | 0 | -
Cc1ccc(NC(=O)C2CCCN(c3cnccn3)C2)cc1Cl (stereo unspecified) | - | - | - | 0 | 0 | -
COc1ccc(N(C)S(=O)(=O)c2cccc(C(=O)N3CCN(Cc4ccc5c(c4)OCO5)CC3)c2)cc1 | 0 | 0 | 0 | - | 0 | 0
O=C(/C=C/c1cccc(Cl)c1)Nc1ccncc1 | 0 | ? | 0 | 0 | 17µM | 0
Cc1cccc(N2CCN(C(=O)Nc3ccc(F)cc3)CC2C)c1 (stereo unspecified) | - | - | - | 0 | 0 | -
CCCCOc1ccc(C(=O)N(Cc2ccc(N(C)C)cc2)Cc2ccco2)cc1 | - | - | - | 0 | 0 | -
Cc1cccn2c(=O)c(C(=O)NCc3cccc(F)c3)cnc12 | - | - | - | - | 0 | -
COc1ccc(N2CCN(c3ncnc4scc(-c5ccccc5)c34)CC2)cc1 | 0 | 16.4µM | 0 | - | 0 | 0
CNc1nnc(-c2cc3ccccc3oc2=O)s1 | 1.4µM | ? | 1.4µM | 13µM | 4.8µM | 18µM
CCOc1ccc(C(=O)OCC(=O)Nc2ccc3c(c2)OCCO3)cc1OC | 0 | 0 | 0 | - | 0 | 0
Cc1ccccc1C(=O)Nc1ccc2c(C#N)c3nc4ccccc4nc3n2c1 | 0 | 18µM | 0 | 0 | 0 | 0
CC1CCc2c(sc(NC(=O)c3cccs3)c2C(=O)O)C1 (stereo unspecified) | 0 | 0 | 0[1.84 µM] | - | 6.7µM | 0
CCOc1ccc(Nc2cc3n(c(=O)n2)CCc2cc(OC)c(OC)cc2-3)cc1 | 0 | 0 | 0[1.84 µM] | - | 13µM | ?
O=C(Nc1nc(-c2ccc([N+](=O)[O-])cc2)cs1)c1c(F)cccc1F | 0 | 0 | 0 | 0 | 0 | 0
Cc1ccc(OCCCCn2ccnc2C)c(C)c1 | 0 | 11.6µM | 0 | 0 | 0 | 0
Cc1nc2ccc(-c3nc4ccccc4o3)cc2[nH]1 | 0.71µM | ? | 0.45µM | ? | 2.4µM | ?
